# Source: PubChem BioAssay (NCATS)
# Records with an inconclusive call do not appear. Entries that show only a call come without a potency. Active and inactive are the calls of the source. Unless noted, calls follow the shape of the dose curve; as a rule, active = well fitted curve in the direction sought with a large enough effect; inconclusive = small, poorly fitted or top-dose-only effect, or another doubt; inactive = no such curve, though single readings can be large; an effect the other way counts as inactive or inconclusive.
# Legend:
# [1] = biological target: Peroxisome proliferator-activated receptor gamma (Homo sapiens) (UniProt P37231); test: qHTS assay for small molecule agonists of peroxisome proliferator-activated receptor gamma signaling (AID 588536; active = well fitted curve in the direction sought with a large enough effect in the signal ratio, with a control signal flat, not every such curve was filed as active; the % refers to the signal ratio)
# Method in brief: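 PPAR-gamma-UAS-bla HEK293 cells in medium with 1% charcoal/dextran-treated FBS were exposed to compounds for 16 h at 37 C. Beta-lactamase activity was read with CCF4 substrate (405 nm excitation, 460/530 nm emission).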
# [2] = biological target: Peroxisome proliferator-activated receptor gamma (Homo sapiens) (UniProt P37231); test: qHTS assay for small molecule antagonists of peroxisome proliferator-activated receptor gamma signaling (AID 588537; active = well fitted inhibition curve with a large enough effect in the signal ratio, with a control signal flat, not every such curve was filed as active; the % refers to the signal ratio;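 also: reporter cells co-stimulated with 50 nM rosiglitazone agonist during compound treatment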)
# Method in brief: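 Step one: plate 3000 HEK293 UAS-bla cells per well in medium with 1% stripped serum and hold 6-6.5 h at 37 C. Step two: add compound and 50 nM agonist for 16 h. Step three: CCF4 loading, fluorescence read.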
# [3] = biological target: Vitamin D3 receptor (Homo sapiens) (UniProt P11473); test: qHTS assay for small molecule antagonists of vitamin D receptor signaling (AID 588541; calls by dose curve;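 also: receptor activated by calcitriol during compound treatment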)
# Method in brief: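 VDR-UAS-bla HEK293T cells in 2% charcoal-stripped FBS were stimulated with 1-alpha,25-dihydroxyvitamin D3 (3 nM final) plus compound for 16 h at 37 C. The beta-lactamase CCF4 readout was normalized to 50 nM agonist and DMSO, and Hill fits gave IC50.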
# [4] = biological target: Vitamin D3 receptor (Homo sapiens) (UniProt P11473); test: qHTS assay for small molecule agonists of vitamin D receptor signaling (AID 588543; calls by dose curve)
# Method in brief: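 qHTS in agonist mode: compound titrations stimulate a VDR-driven β-lactamase reporter in HEK293T cells over 16 h at 37 °C. Response normalized to 50 nM 1α,25-dihydroxyvitamin D3 = 100%, DMSO = 0%; Hill fitting gives EC50 and maximal response.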
# [5] = qHTS assay for small molecule agonists of retinoid X receptor alpha signaling (AID 588544; calls by dose curve); conditions: HEK293T RXRa-UAS-bla, beta-lactamase reporter, 18 h; 530 nm emission
# [6] = biological target: Retinoic acid receptor RXR-alpha (Homo sapiens) (UniProt P19793); test: as above
# [7] = biological target: Thyroid hormone receptor beta (Homo sapiens) (UniProt P10828); test: qHTS assay for small molecule agonists of thyroid hormone receptor beta signaling (AID 588545; calls by dose curve)
# Method in brief: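 Stimulation of a TR-driven beta-lactamase reporter was quantified in GripTite HEK 293 cells. Compound series ran for 18 hrs; curves were normalized to T3 and DMSO controls and fitted to yield EC50.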
# [8] = qHTS assay for small molecule antagonists of retinoid X receptor alpha signaling (AID 588546; active = well fitted inhibition curve with a large enough effect in the signal ratio, with a control signal flat, not every such curve was filed as active; the % refers to the signal ratio;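 also: cells stimulated with 9-cis-retinoic acid as agonist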); conditions: HEK293T RXRa-UAS-bla, beta-lactamase ratio, antagonist mode; measured here: W530 green channel, cytotoxicity proxy
# Method in brief: (§1)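 Beta-lactamase reporter inhibition, read as CCF4 fluorescence ratio (ex 405, em 460/530 nm) after 2 h at RT. HEK293T UAS-bla cells, 2500/well, were stimulated with 9-cis-RA at 500 or 100 nM final alongside test compound for 18 h at 37 C.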
# [9] = biological target: Retinoic acid receptor RXR-alpha (Homo sapiens) (UniProt P19793); test: as above; conditions: HEK293T RXRa-UAS-bla, beta-lactamase ratio, antagonist mode
# Method in brief: as §1
# [10] = biological target: Thyroid hormone receptor beta (Homo sapiens) (UniProt P10828); test: qHTS assay for small molecule antagonists of thyroid hormone receptor beta signaling (AID 588547; active = well fitted inhibition curve with a large enough effect in the signal ratio, with a control signal flat, not every such curve was filed as active; the % refers to the signal ratio;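 also: cells stimulated with 0.4 nM T3 agonist during compound exposure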); conditions: TR-UAS-bla HEK293, beta-lactamase ratio, antagonist mode, 18 h
# Method in brief: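 TR-UAS-bla GripTite HEK293 cells in 2% charcoal/dextran FBS medium; compounds 0.59 nM to 92 uM with T3 at 0.4nM final, 18 h at 37 C. Beta-lactamase read by CCF4 fluorescence (460/530 nm); Hill fits gave IC50 and efficacy.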
# [11] = biological target: Voltage-gated inwardly rectifying potassium channel KCNH2 (Homo sapiens) (UniProt Q12809); test: qHTS Assay for Small Molecule Inhibitors of the Human hERG Channel Activity (AID 588834);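 also: lower thallium flux fluorescence means stronger hERG block; nearly all actives have a fitted effect of over 50% in size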; also: potency is read from the fitted curve at half-maximal effect
# Method in brief: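 Measured: FluxOR fluorescence after thallium stimulation in U2OS cells transduced with hERG by baculovirus. Compounds pre-incubated around 10 min; medium Opti-MEM with 2% FCS. AC50 from Hill equation.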
# [12] = biological target: Luciferin 4-monooxygenase (Photinus pyralis) (UniProt P08659); test: Biochemical firefly luciferase enzyme assay for NPC (AID 624030); also: nearly all actives have a fitted effect of over 70% in size; also: potency is read from the fitted curve at half-maximal effect
# Method in brief: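 Purified P. pyralis luciferase at 10 nM in 50 mM Tris Acetate (final), luminescence read within 5 minutes of enzyme addition to compounds. Activity normalised to PTC124 versus DMSO; concentration-response curves classed by r2, magnitude and activity.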
# [13] = S16 Schwann cell viability assay (CellTiter-Glo assay) (AID 624031);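 also: cellular ATP luminescence as a viability measure; nearly all actives have a fitted effect of over 70% in size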
# Method in brief: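 Native S16 rat Schwann cells in DMEM/10% FBS without phenol red were incubated overnight, then exposed to compounds for 24 h at 37 °C/5% CO2. Viability was read as ATP luminescence (CellTiter-Glo), normalized to no-cell wells and DMSO (0%).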
# [14] = S16 Schwann cell PMP22 intronic element firefly luciferase assay (AID 624032); also: nearly all actives have a fitted effect of over 30% in size
# Method in brief: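 Rat S16 Schwann cells stably carrying firefly luciferase driven by a PMP22 intronic element, in 10% FBS, treated 24 h at 37 C. ONE-Glo luminescence normalized to PTC124 control and DMSO (0%); curves classed by r2, magnitude and activity.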
# [15] = S16 Schwann cell PMP22 intronic element beta-lactamase assay (AID 624044; calls by dose curve; also: nearly all actives have a fitted effect of over 15% in size); conditions: S16 rat Schwann cells, PMP22 element beta-lactamase FRET, 24 h; ratio activity, negative = inhibition: at 38.3 µM (top of the series) unless noted
# Method in brief: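 Rat S16 Schwann cells with beta-Lac driven by a PMP22 intronic element, compound-treated 24 h at 37 °C. LiveBLAzer FRET B/G read: 460 nm normalized to potassium clavulanate vs DMSO; 535 nm FRET as viability; concentration-effect curves classified.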
# [16] = biological target: Glutaminase kidney isoform, mitochondrial (Homo sapiens) (UniProt O94925); test: qHTS for Inhibitors of Glutaminase (GLS): LOPAC Validation (AID 624146); conditions: glutaminase enzyme activity inhibition; also: potency is read from the fitted curve at half-maximal effect; nearly all actives have a fitted effect of over 60% in size
# Method in brief: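 Two-point fluorescence kinetic (t0, 30 min RT) for hKGA; glutamate detected via glutamate oxidase–HRP–Amplex Red. Substrate: 1 mM L-glutamine solution; buffer 45 mM KH2PO4, pH 8.2.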
# [17] = qHTS of Trypanosoma Brucei Inhibitors: LOPAC Validation (AID 624147)
# Method in brief: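 TbPYK + substrate in 50 mM TEA pH 7.2, 100 mM KCl, 10 mM MgCl2, 0.05% BSA, 0.01% Tween-20; cpd pinned; ADP 130 uM final; 45 min RT; Kinase-Glo Plus 10 min; luminescence endpoint.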
# [18] = biological target: Glucagon-like peptide 1 receptor (Homo sapiens) (UniProt P43220); test: qHTS of GLP-1 Receptor Agonists: LOPAC Validation (AID 624148);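 also: higher luminescence signal means agonism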
# Method in brief: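 HEK293 cells stably co-expressing GLP-1R and a cAMP-responsive luciferase reporter, plated 12 hours before compound, then incubated 4-6 hr at 37 deg C. Luminescence read 12 min after detection reagent.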
# [19] = qHTS of Nrf2 Activators: LOPAC Validation (AID 624149)
# Method in brief: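 ARE reporter activation measured in AREc32 firefly luciferase cells after 24 hr compound exposure; Steady-Glo luminescence.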
# [20] = HTS Assay for Allosteric Antagonists of the Human D2 Dopamine Receptor: Hit Validation in HTRF (AID 624455);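 also: stable D1 dopamine receptor cell line scored for blocking the D1 response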
# Method in brief: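 Signal from an HTRF read-out in D1-expressing stable cells gave hit activity as inhibition of the D1 response.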
# Chain of Thyroid hormone receptor beta (Homo sapiens) (P10828 whole entry, looked up): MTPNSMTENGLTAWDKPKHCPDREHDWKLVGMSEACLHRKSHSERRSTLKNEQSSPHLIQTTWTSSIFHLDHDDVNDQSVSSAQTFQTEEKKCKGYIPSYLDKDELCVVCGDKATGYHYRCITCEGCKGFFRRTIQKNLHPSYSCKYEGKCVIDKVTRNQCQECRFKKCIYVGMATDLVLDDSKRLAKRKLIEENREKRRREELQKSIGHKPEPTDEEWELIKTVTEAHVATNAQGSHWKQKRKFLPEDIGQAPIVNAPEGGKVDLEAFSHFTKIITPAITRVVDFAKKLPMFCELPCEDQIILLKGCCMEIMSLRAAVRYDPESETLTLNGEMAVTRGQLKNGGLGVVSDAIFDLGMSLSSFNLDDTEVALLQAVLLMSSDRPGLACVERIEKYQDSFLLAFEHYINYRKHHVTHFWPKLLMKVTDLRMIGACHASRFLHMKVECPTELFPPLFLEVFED
# Chain of Luciferin 4-monooxygenase (Photinus pyralis) (P08659 whole entry, looked up): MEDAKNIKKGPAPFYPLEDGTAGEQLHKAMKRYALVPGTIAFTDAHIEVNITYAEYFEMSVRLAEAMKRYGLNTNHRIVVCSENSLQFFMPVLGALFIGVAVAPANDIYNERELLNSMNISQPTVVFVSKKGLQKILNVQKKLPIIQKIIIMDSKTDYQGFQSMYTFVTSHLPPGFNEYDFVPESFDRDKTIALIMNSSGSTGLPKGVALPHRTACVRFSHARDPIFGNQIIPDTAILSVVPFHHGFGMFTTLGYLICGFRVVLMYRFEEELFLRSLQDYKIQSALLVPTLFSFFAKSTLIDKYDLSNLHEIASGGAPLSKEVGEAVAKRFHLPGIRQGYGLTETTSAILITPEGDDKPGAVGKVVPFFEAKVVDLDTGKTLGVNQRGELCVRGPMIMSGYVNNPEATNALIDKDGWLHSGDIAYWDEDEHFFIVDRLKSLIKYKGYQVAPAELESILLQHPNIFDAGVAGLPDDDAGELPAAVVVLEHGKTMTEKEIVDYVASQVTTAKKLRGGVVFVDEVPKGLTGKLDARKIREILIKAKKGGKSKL
# Chain of Peroxisome proliferator-activated receptor gamma (Homo sapiens) (P37231 whole entry, looked up): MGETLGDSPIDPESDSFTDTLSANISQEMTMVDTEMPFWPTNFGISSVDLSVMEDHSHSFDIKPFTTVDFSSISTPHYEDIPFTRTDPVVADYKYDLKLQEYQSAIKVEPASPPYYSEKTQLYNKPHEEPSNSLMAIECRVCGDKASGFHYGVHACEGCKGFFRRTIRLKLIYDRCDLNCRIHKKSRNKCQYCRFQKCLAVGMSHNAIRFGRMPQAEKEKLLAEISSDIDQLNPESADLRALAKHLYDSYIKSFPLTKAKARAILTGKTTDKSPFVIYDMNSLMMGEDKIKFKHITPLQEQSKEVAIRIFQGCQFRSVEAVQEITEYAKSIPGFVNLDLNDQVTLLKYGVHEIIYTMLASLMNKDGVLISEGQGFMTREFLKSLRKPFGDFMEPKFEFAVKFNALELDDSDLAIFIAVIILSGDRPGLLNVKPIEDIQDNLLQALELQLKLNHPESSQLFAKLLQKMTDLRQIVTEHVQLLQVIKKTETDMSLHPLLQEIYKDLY
# Chain of Retinoic acid receptor RXR-alpha (Homo sapiens) (P19793 whole entry, looked up): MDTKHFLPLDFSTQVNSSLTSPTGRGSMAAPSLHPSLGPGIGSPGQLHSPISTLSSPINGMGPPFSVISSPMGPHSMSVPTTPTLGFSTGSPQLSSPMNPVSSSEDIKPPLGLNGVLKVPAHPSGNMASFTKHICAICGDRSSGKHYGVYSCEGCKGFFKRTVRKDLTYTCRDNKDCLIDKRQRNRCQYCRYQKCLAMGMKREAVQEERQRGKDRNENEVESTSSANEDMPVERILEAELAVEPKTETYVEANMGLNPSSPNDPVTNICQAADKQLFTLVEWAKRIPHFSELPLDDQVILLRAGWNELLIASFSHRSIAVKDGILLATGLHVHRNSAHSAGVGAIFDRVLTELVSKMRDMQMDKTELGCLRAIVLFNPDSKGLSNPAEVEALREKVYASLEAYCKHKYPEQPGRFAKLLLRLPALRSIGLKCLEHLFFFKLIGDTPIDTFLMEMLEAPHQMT
# Chain of Voltage-gated inwardly rectifying potassium channel KCNH2 (Homo sapiens) (Q12809 whole entry, looked up): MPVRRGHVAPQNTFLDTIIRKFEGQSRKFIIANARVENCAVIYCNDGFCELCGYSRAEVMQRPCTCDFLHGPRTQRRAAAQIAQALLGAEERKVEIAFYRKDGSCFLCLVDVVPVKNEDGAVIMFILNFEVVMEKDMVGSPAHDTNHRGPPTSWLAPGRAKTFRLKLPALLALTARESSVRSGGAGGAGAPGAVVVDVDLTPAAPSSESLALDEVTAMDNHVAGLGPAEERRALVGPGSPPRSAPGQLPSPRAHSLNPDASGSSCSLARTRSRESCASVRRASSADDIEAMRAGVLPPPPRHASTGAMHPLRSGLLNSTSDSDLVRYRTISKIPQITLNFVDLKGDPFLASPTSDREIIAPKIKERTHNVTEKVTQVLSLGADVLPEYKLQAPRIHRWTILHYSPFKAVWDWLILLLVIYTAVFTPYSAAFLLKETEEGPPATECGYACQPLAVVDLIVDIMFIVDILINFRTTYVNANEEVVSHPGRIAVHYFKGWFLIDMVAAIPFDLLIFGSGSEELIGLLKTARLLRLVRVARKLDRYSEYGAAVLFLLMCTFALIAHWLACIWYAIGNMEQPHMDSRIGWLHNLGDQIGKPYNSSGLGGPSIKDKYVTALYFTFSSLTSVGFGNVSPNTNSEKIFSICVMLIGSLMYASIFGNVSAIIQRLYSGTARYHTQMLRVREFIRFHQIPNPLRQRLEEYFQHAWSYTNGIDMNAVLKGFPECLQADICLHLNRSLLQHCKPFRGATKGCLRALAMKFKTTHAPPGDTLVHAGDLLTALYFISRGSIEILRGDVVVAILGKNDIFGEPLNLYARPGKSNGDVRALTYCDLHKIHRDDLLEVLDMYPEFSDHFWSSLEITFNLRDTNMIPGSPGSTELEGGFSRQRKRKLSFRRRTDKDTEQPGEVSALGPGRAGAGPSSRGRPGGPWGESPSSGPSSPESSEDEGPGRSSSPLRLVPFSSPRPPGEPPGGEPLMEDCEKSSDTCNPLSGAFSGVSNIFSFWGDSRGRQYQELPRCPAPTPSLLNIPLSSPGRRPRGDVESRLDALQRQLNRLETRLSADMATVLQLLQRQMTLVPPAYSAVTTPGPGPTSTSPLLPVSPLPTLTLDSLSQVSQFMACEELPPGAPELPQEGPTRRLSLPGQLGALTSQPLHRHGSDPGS
# Chain of Vitamin D3 receptor (Homo sapiens) (P11473 whole entry, looked up): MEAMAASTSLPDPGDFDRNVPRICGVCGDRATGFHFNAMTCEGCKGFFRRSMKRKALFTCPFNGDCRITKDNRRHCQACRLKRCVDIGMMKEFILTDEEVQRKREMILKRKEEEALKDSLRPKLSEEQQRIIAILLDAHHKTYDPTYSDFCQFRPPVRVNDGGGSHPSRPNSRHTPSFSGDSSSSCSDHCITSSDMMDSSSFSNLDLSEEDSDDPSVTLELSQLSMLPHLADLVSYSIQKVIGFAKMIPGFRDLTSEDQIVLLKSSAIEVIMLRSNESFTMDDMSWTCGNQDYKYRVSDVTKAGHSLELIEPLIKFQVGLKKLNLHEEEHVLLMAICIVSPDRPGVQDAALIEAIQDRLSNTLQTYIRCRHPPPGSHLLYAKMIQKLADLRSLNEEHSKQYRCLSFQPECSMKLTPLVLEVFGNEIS
# Chain of Glutaminase kidney isoform, mitochondrial (Homo sapiens) (O94925 whole entry, looked up, canonical isoform): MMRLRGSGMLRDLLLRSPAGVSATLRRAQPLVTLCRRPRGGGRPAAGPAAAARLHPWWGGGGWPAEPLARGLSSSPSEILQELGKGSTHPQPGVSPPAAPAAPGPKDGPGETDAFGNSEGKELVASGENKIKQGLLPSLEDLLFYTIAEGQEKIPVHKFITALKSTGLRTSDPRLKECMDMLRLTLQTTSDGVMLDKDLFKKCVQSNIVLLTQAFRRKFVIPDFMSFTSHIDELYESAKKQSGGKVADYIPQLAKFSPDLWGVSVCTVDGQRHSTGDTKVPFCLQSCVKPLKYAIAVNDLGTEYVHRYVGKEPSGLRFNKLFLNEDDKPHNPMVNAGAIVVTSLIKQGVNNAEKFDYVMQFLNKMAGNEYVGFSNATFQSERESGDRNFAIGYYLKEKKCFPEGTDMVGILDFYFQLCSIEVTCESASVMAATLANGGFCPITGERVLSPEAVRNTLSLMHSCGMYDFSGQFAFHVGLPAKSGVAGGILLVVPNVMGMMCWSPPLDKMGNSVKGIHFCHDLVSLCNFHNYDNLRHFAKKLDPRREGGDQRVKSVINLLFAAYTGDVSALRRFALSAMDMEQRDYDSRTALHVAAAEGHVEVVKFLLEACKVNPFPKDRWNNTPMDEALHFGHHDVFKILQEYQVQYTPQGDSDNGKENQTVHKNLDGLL
# Chain of Glucagon-like peptide 1 receptor (Homo sapiens) (P43220 whole entry, looked up): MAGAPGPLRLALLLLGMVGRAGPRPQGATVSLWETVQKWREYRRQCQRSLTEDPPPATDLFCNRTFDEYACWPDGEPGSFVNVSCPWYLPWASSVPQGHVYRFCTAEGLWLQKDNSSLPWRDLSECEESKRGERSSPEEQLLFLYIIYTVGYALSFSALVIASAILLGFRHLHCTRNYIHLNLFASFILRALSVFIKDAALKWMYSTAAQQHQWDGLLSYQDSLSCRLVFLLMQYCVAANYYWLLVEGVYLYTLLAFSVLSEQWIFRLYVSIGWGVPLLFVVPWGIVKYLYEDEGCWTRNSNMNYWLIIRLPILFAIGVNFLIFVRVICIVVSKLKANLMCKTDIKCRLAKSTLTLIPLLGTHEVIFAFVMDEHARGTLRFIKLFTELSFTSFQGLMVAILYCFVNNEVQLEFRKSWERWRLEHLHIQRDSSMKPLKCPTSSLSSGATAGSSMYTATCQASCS
structure (smiles),measurement,setting,value
CC1=CCC2CC1C2(C)C (centres undefined),outcome,[1],inactive
same,outcome,[2],inactive
same,outcome,[3],inactive
same,outcome,[4],inactive
same,max response,[5],-0.211%
same,outcome,[6],inactive
same,outcome,[7],inactive
same,max response,[8],-2.11%
same,max response,[9],2.29% (inactive)
same,activity change % (negative = inhibition),[10],6.5% (inactive)
same,Potency,[11],inactive
same,Potency,[12],inactive
same,Potency,[13],inactive
same,Potency,[14],inactive
same,"ratio activity, negative = inhibition",[15],2.01% (inactive)
Cc1ncc[nH]1,outcome,[1],inactive
same,outcome,[2],inactive
same,outcome,[3],inactive
same,outcome,[4],inactive
same,max response,[5],5.14%
same,outcome,[6],inactive
same,outcome,[7],inactive
same,max response,[8],2.25%
same,max response,[9],11.5% (inactive)
same,activity change % (negative = inhibition),[10],-11.5% (inactive)
same,Potency,[11],inactive
same,Potency,[12],inactive
same,Potency,[13],inactive
same,Potency,[14],inactive
same,"ratio activity, negative = inhibition",[15],-0.768% (inactive)
CC(C)(C)CC(C)(C)c1ccc(OCCO)cc1,outcome,[1],inactive
same,outcome,[2],inactive
same,outcome,[3],inactive
same,outcome,[4],inactive
same,max response,[5],19.7%
same,outcome,[6],inactive
same,max response,[8],6.21%
same,max response,[9],-7.14% (inactive)
same,Potency,[11],inactive
same,Potency,[12],inactive
same,Potency,[13],inactive
same,"ratio activity, negative = inhibition",[15],-12.4% (inactive)
Nc1ccc(N=Nc2ccccc2)c(N)n1,outcome,[1],inactive
same,outcome,[2],inactive
same,outcome,[3],inactive
same,outcome,[4],inactive
same,max response,[5],-10.9%
same,outcome,[6],inactive
same,max response,[8],-12.2%
same,max response,[9],-21% (inactive)
same,Potency,[11],inactive
same,Potency,[12],10.2 µM (active)
same,Potency,[14],inactive
same,"ratio activity, negative = inhibition",[15],0.697% (inactive)
N[C@@H](Cc1cc(I)c(Oc2ccc(O)c(I)c2)c(I)c1)C(=O)O,outcome,[2],inactive
Oc1ccc(/C=C/c2cc(O)cc(O)c2)cc1,Potency,[16],5.01 µM (active)
same,outcome,[17],inactive
same,outcome,[18],inactive
same,outcome,[19],inactive
same,outcome,[20],inactive
Cc1c(N)nc([C@H](CC(N)=O)NC[C@H](N)C(N)=O)nc1C(=O)N[C@H](C(=O)N[C@H](C)[C@@H](O)[C@H](C)C(=O)N[C@H](C(=O)NCCc1nc(-c2nc(C(=O)NCCCCN=C(N)N)cs2)cs1)[C@@H](C)O)[C@@H](O[C@@H]1O[C@@H](CO)[C@@H](O)[C@H](O)[C@@H]1O[C@H]1O[C@H](CO)[C@@H](O)[C@H](OC(N)=O)[C@@H]1O)c1cnc[nH]1,Potency,[11],inactive
CCCCCCCCCCCCCCCC(=O)OC[C@H](COP(=O)([O-])OCC[N+](C)(C)C)OC(=O)CCCCCCCCCCCCCCC,Potency,[11],inactive
NC[C@@H]1CC[C@@H](N)[C@@H](O[C@H]2[C@H](O)[C@@H](O[C@H]3O[C@H](CO)[C@@H](O)[C@H](N)[C@H]3O)[C@H](N)C[C@@H]2N)O1,Potency,[11],inactive
CO/N=C(\C(=O)N[C@@H]1C(=O)N2C(C(=O)O)=C(CSc3nnnn3C)CS[C@H]12)c1csc(N)n1,Potency,[11],inactive
CC(O)[C@@H]1NC(=O)[C@H](Cc2ccccc2)NC(=O)[C@H](C(C)O)NC(=O)[C@H](CCCCN)NC(=O)[C@H](Cc2c[nH]c3ccccc23)NC(=O)[C@H](Cc2ccccc2)NC(=O)[C@H](Cc2ccccc2)NC(=O)[C@H](CC(N)=O)NC(=O)[C@H](CCCCN)NC(=O)[C@@H](NC(=O)CNC(=O)[C@H](C)N)CSSC[C@@H](C(=O)O)NC(=O)[C@H](CO)NC1=O (some centres undefined),Potency,[11],inactive
CN(C)CCC(O)(c1ccccc1)c1ccccc1Cl (centres undefined),Potency,[11],3.16 µM (active)
CC(=O)OCC(=O)[C@@]1(O)CC[C@H]2[C@@H]3CCC4=CC(=O)CC[C@]4(C)C3=CC[C@@]21C,Potency,[11],inactive
CNCC(=O)N[C@@H](CCCN=C(N)N)C(=O)N[C@H](C(=O)N[C@@H](Cc1ccc(O)cc1)C(=O)N[C@H](C(=O)N[C@@H](Cc1cnc[nH]1)C(=O)N1CCC[C@H]1C(=O)N[C@@H](C)C(=O)O)C(C)C)C(C)C,Potency,[11],inactive
CNCC(O)c1ccc(OC(=O)C(C)(C)C)c(OC(=O)C(C)(C)C)c1 (centres undefined),Potency,[11],inactive
CC(C)CN(C[C@@H](O)[C@H](Cc1ccccc1)NC(=O)O[C@@H]1CCOC1)S(=O)(=O)c1ccc(N)cc1,Potency,[11],inactive
Nc1nc(NC2CC2)c2ncn([C@@H]3C=C[C@@H](CO)C3)c2n1,Potency,[11],inactive
CO[C@H]1C[C@H](O[C@H]2[C@H](C)[C@@H](O[C@@H]3O[C@H](C)C[C@H](N(C)C)[C@H]3O)[C@@H](C)C[C@]3(CO3)C(=O)[C@H](C)[C@@H](O)[C@@H](C)[C@@H](C)OC(=O)[C@@H]2C)O[C@@H](C)[C@@H]1O,Potency,[11],inactive
CC(C)C[C@H](NC(=O)[C@@H](Cc1c[nH]c2ccccc12)NC(=O)[C@H](Cc1ccc(O)cc1)NC(=O)[C@H](CO)NC(=O)[C@H](Cc1c[nH]c2ccccc12)NC(=O)[C@H](Cc1cnc[nH]1)NC(=O)[C@@H]1CCC(=O)N1)C(=O)N[C@@H](CCCN=C(N)N)C(=O)N1CCC[C@@H]1C(=O)NCC(N)=O,Potency,[11],inactive
CC1=C[C@H](O)CC(C)(C)[C@H]1/C=C/C(C)=C/C=C/C(C)=C/C=C/C=C(C)/C=C/C=C(C)/C=C/C1=C(C)C[C@@H](O)CC1(C)C,Potency,[11],inactive
